The full data set covers some 8,800 targets. This sample favours those with a hit. About 0.5% of all pairs of compound and target were hits. Unmarked numbers belong to inactive results.
Experiments:
Experiment in all cases: log2 fold change, soluble protein after heating vs DMSO (PISA); higher = thermal stabilisation; K562 lysate, 10 uM; active = over 0.2 and 3.5 SD of the protein, either way, in both replicates (recomputed)
[1] = compound: C/C(=N\NC(=O)C1=CC(=CC=C1)S(=O)(=O)N2CCOCC2)/C3=C(C=CC(=C3)Cl)O
Procedure, shortened: (§1)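 A 30 min treatment with 10 μM compound was applied to crude K562 extract at 1 mg/mL protein in PBS pH 7.4 with 1 mM MgCl2. Heating for 3 min spanned 48°C-58°C, after which aliquots were pooled, adjusted to 0.5% NP-40 at 4°C and spun at 21,000xg for 90 min. TMTpro 16plex LC-MS/MS of the supernatant, with channel sums equalised, gave values recorded as log-two fold change in thermal stability against solvent controls, from duplicates.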

[2] = compound: C1=CC2=C(C=CC(=C2)/C=C\3/C(=O)NC(=NCC4=CC=CS4)S3)N=C1
Procedure, shortened: as §1

[3] = compound: C1=CC=C2C(=C1)C3=NNC4=CC=CC(=C43)C2=O
Procedure, shortened: as §1

[4] = compound: CC1=C(C(CC(=O)N1)C2=CC=C(C=C2)C(F)(F)F)C(=O)NC3=C(C=C4C(=C3)C=NN4)F
Procedure, shortened: as §1

[5] = compound: CC1=C(C=C(C=C1)NC(=O)C2=CC(=CC=C2)C(C)(C)C#N)NC3=CC4=C(C=C3)N=CN(C4=O)C
Procedure, shortened: as §1

[6] = compound: C1CCN(C1)C(=O)NC2=CC=CC(=C2)NC3=NC=C(C(=N3)NCCC4=CN=CN4)Br
Procedure, shortened: as §1

[7] = compound: C1CN(CCC1(CC2=CC=C(C=C2)Cl)N)C3=NC=NC4=C3C=CN4
Procedure, shortened: as §1

[8] = compound: CC1=C(C2=C(C=C1)C(=O)C3=CC=CC=C3N2CCCN)C
Procedure, shortened: as §1

[9] = compound: C1=CC2=NC=CN=C2C=C1/C=C/3\C(=O)NC(=O)S3
Procedure, shortened: as §1

ibrutinib = compound: C=CC(=O)N1CCC[C@@H](n2nc(-c3ccc(Oc4ccccc4)cc3)c3c(N)ncnc32)C1 [ibrutinib]
Procedure, shortened: as §1

[10] = compound: CC(=O)c1cnc2ccc(-c3cc(Cl)c(O)c(Cl)c3)nc2c1N[C@H]1CC[C@H](CN(C)C)CC1
Procedure, shortened: as §1

[11] = compound: CC1=CC=C(C=C1)SC2=C3C=C(SC3=CN=C2)C(=O)N
Procedure, shortened: as §1

erlotinib = compound: C#Cc1cccc(Nc2ncnc3cc(OCCOC)c(OCCOC)cc23)c1 [erlotinib]
Procedure, shortened: as §1

[12] = compound: C1=CC(=CC=C1C2=NC3=C(N2)C=C(C=C3)C(=O)N)OC4=CC=C(C=C4)Cl
Procedure, shortened: as §1

[13] = compound: C1=CC=C(C=C1)C2=NC(=C(N2)C3=CC=NC=C3)C4=CC(=C(C=C4)Cl)O
Procedure, shortened: as §1

IRAK-1-4 Inhibitor I = compound: C1COCCN1CCN2C3=CC=CC=C3N=C2NC(=O)C4=CC(=CC=C4)[N+](=O)[O-] [IRAK-1-4 Inhibitor I]
Procedure, shortened: as §1

ralimetinib = compound: CC(C)(C)Cn1c(N)nc2ccc(-c3[nH]c(C(C)(C)C)nc3-c3ccc(F)cc3)nc21 [ralimetinib]
Procedure, shortened: as §1

[14] = compound: CC(C)(O)CC(=O)NCCn1ccc2ncnc(Nc3ccc(Oc4cccc(C(F)(F)F)c4)c(Cl)c3)c21
Procedure, shortened: as §1

[15] = compound: CC(C)C1=C2N=C(C=C(N2N=C1)NCC3=CC=CC=C3)NCCCCCCN
Procedure, shortened: as §1

[16] = compound: CC1=C(C=C(C=C1)NC(=O)C2=CC(=CC=C2)N(C)C)NC(=O)C3=CC=C(C=C3)O
Procedure, shortened: as §1

Chain of UniProt Q9NSC5 (Q9NSC5 whole entry, looked up): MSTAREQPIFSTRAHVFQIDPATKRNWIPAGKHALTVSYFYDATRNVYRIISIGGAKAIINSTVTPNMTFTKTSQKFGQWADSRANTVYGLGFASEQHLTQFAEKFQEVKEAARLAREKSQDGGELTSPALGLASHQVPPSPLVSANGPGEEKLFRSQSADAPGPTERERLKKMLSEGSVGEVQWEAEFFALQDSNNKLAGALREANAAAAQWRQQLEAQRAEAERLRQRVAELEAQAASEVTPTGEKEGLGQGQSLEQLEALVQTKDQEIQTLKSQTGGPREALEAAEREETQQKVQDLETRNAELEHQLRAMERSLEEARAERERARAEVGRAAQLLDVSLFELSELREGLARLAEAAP
Chain of UniProt Q9UKP3 (Q9UKP3 whole entry, looked up): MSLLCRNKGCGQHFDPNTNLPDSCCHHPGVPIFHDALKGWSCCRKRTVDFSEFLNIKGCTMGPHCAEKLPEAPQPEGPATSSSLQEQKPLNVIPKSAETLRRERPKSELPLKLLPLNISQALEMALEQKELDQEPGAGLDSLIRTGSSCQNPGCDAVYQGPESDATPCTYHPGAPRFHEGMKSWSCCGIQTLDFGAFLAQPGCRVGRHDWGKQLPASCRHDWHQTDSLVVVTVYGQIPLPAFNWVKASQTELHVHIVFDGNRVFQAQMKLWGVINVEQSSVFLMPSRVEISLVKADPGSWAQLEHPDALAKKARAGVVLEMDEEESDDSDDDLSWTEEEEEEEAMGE
Chain of UniProt P17096 (P17096 whole entry, looked up): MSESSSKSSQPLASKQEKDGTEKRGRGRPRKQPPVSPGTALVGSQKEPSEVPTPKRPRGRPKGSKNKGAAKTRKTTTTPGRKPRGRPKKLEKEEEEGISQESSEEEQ
Chain of UniProt P22692 (P22692 whole entry, looked up): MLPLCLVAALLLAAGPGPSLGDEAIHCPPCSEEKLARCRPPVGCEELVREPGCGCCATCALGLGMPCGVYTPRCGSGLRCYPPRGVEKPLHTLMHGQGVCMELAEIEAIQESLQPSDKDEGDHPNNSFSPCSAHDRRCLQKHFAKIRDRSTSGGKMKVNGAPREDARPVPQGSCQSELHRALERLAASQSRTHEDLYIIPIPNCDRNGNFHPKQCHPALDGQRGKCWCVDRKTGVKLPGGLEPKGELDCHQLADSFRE
Chain of UniProt O43824 (O43824 whole entry, looked up): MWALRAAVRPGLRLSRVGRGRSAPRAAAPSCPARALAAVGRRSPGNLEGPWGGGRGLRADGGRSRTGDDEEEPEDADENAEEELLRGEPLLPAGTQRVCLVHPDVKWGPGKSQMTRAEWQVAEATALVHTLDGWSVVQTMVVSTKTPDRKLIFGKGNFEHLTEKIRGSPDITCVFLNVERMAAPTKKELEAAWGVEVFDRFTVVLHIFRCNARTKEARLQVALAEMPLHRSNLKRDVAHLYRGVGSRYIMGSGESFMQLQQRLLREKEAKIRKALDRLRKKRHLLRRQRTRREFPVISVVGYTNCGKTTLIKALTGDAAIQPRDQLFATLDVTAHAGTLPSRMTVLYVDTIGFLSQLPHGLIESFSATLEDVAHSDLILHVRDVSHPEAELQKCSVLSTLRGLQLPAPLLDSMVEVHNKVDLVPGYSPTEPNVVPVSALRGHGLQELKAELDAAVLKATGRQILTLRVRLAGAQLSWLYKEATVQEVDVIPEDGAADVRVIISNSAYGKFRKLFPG
Chain of UniProt Q96EW2 (Q96EW2 whole entry, looked up): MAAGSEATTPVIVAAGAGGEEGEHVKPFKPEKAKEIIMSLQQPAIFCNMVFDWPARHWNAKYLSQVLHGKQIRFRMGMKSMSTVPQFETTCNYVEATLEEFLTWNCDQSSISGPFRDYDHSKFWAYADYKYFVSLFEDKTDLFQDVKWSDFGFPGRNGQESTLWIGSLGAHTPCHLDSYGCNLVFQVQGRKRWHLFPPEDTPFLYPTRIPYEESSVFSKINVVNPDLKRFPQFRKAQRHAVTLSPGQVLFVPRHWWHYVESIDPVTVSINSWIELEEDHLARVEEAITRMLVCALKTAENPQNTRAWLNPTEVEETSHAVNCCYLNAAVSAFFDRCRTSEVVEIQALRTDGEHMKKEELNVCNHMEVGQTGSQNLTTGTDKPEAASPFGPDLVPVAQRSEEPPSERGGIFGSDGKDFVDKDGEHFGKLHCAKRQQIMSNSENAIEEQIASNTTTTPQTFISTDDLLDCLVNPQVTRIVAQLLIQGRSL
Chain of UniProt Q9Y4H2 (Q9Y4H2 whole entry, looked up): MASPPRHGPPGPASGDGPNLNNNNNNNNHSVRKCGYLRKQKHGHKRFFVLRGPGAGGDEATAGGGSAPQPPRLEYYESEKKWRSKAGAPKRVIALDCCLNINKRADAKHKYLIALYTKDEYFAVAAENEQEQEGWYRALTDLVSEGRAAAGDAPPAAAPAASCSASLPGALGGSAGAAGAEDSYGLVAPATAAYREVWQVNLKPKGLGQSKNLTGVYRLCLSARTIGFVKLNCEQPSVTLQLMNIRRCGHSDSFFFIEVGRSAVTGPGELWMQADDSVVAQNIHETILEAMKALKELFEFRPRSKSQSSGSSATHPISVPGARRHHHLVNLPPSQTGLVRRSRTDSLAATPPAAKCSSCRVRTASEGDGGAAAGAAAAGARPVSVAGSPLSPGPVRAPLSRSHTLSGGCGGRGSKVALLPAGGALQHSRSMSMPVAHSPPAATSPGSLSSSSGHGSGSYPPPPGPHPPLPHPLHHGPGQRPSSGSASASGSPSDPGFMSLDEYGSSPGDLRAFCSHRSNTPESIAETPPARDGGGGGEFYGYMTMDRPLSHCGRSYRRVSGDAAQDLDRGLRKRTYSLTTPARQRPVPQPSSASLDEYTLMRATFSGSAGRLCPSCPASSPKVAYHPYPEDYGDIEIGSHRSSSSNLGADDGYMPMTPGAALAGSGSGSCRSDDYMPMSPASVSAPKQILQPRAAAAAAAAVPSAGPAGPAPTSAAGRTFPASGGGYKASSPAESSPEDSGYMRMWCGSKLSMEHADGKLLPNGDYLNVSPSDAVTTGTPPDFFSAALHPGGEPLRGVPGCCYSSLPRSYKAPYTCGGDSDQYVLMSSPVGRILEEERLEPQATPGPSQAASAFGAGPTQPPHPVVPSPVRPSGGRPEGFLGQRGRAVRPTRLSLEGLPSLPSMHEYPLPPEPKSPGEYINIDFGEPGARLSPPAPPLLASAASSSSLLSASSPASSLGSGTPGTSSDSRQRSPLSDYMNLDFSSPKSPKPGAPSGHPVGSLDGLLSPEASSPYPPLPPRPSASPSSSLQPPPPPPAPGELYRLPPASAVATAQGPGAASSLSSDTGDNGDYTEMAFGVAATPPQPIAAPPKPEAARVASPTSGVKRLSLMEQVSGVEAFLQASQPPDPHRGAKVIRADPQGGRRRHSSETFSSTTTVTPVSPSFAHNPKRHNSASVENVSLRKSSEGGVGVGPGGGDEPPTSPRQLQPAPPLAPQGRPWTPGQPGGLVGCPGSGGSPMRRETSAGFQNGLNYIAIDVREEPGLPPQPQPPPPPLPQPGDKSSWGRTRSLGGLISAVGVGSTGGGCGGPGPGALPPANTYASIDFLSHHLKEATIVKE
Chain of UniProt Q9BQQ3 (Q9BQQ3 whole entry, looked up): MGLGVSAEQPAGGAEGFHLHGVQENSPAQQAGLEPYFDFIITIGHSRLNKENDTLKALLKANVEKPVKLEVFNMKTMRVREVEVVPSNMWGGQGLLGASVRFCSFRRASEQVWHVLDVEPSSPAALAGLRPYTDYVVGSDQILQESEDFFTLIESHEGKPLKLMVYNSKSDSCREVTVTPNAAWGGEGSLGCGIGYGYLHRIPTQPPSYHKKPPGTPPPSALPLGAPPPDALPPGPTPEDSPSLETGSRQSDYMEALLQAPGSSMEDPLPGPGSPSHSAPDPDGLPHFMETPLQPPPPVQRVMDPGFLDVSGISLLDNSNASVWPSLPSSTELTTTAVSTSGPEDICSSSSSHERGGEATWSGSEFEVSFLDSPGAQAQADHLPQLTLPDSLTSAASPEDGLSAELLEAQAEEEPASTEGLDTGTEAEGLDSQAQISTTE
Chain of UniProt Q9H9Y4 (Q9H9Y4 whole entry, looked up): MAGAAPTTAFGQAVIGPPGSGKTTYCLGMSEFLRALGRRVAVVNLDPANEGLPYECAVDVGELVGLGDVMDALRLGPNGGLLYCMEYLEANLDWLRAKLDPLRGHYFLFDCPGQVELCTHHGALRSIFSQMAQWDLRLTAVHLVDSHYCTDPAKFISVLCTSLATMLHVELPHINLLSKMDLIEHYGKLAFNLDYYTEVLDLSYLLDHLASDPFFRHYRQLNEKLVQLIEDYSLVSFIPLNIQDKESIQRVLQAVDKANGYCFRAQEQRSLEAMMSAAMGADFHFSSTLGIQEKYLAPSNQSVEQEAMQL
Chain of UniProt Q9Y287 (Q9Y287 whole entry, looked up): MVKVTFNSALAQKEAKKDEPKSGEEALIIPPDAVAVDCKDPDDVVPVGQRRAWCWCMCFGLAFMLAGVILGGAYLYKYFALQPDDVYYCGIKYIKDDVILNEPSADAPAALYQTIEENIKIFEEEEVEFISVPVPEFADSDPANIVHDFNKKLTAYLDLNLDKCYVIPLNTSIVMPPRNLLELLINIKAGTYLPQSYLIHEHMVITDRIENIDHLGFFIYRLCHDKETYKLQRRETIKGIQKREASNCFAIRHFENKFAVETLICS
Chain of UniProt Q9H079 (Q9H079 whole entry, looked up): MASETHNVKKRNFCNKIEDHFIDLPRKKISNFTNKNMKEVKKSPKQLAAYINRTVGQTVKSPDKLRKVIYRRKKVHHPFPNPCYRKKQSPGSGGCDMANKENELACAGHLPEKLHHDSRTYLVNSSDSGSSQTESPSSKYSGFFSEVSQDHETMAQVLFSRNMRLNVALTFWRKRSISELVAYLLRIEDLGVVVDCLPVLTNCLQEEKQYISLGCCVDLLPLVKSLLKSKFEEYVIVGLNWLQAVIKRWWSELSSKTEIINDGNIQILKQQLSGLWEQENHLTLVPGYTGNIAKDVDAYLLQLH

Target | log2 fold change [1] | log2 fold change [2] | log2 fold change [3] | log2 fold change [4] | log2 fold change [5] | log2 fold change [6] | log2 fold change [7] | log2 fold change [8] | log2 fold change [9] | log2 fold change (ibrutinib) | log2 fold change [10] | log2 fold change [11] | log2 fold change (erlotinib) | log2 fold change [12] | log2 fold change [13] | log2 fold change (IRAK-1-4 Inhibitor I) | log2 fold change (ralimetinib) | log2 fold change [14] | log2 fold change [15] | log2 fold change [16]
HNRNPM (UniProt M0R019) | 0.224 | 0.178 | -0.128 |  |  |  |  |  |  |  |  |  |  |  |  |  |  |  |  | 
HNRNPD (UniProt D6RF44) |  |  |  | 0.111 | -0.334 |  |  |  |  |  |  |  |  |  |  |  |  |  |  | 
ITGB1BP2 (UniProt Q9UKP3) | 0.017 | -0.001 | 0.039 |  |  | -0.117 | 0.09 | 0.139 |  |  |  |  |  |  |  |  |  |  |  | 
HOMER3 (UniProt Q9NSC5) |  |  |  |  | -0.028 |  |  |  | -0.078 | -0.095 | -0.01 | 0.048 |  |  |  |  |  |  |  | 
HMGN5 (UniProt Q5JSK9) |  |  |  | -0.094 |  | 0.008 | -0.076 |  | -0.128 | 0.051 | -0.007 | -0.005 |  |  |  |  |  |  |  | 
HMGA1 isoform 2 (UniProt P17096) |  |  |  | 0.047 | -0.034 |  |  | -0.229 |  |  | 0.053 | 0.01 | 0.042 | -0.043 | 0.022 | 0 | -0.122 | 0.088 | -0.029 | 0.054
IGF2BP2 isoform 6 (UniProt Q9Y6M1) |  |  |  |  |  |  |  |  |  |  | -0.031 | -0.016 |  |  |  |  |  |  |  | 
KATNBL1 (UniProt Q9H079) | 0.009 | 0.064 | -0.001 | -0.029 | 0.082 | 0.045 | -0.687 (active) | -0.002 |  |  | -0.002 | -0.025 | -0.012 | -0.02 |  |  |  |  | 0.156 | 
HYDIN (UniProt Q4G0P3) | -0.022 | 0.005 | 0.036 |  |  | -0.054 | 0.022 | -0.05 |  |  | -0.076 | 0.017 |  |  | 1.34 (active) | 0.712 | 0.148 | -0.071 |  | -0.107
KDM5B isoform 2 (UniProt Q9UGL1) | 0.03 | -0.021 | -0.074 |  | -0.016 | -0.035 | 0.099 | -0.129 | 0.031 | -0.075 | -0.046 | -0.098 | 0.07 | 0.006 | 0.012 | 0.011 | -0.083 | -0.165 | -0.072 | -0.095
H3-3A (UniProt P84243) | 0.001 | -0.033 | 0.056 |  | -0.034 | -0.053 | -0.315 (active) |  | -0.055 | 0.042 | -0.047 | -0.086 | 0.038 | 0.048 |  |  |  |  | 0.013 | 
GPN2 (UniProt Q9H9Y4) | 0.089 | 0.043 | -0.056 | 0.036 | 0.067 | -0.241 (active) | -0.062 | 0.025 |  |  | -0.022 | 0.019 | -0.022 | 0.032 | -0.041 | -0.027 | 0.12 | 0.028 | -0.042 | 0.057
GYPA, A0A2R8Y7F9 |  |  |  |  |  |  |  |  | 0.066 | -0.019 |  |  |  |  |  |  |  |  |  | 
IGFBP4 (UniProt P22692) |  |  |  | -0.021 | 0.123 |  |  | 0.236 | 0.218 | 0.035 | 0.169 | -0.139 | 0.06 | 0.025 | -0.033 | 0.016 | 0.012 | -0.087 | -0.029 | 0.037
HTT (UniProt P42858) | -0.051 | 0.037 | -0.138 | 0.047 | 0.035 | -0.04 | -0.05 | -0.032 | 0.032 | 0.11 |  |  | 0.018 | -0.067 | -0.041 | -0.027 | 0.065 | 0.008 | -0.032 | 0.04
HDAC3 (UniProt E7ESJ6) |  |  |  |  |  |  |  |  |  |  | -0.107 | -0.004 |  |  |  |  |  |  |  | 
GTPBP6 (UniProt O43824) | 0.187 | 0.11 | -0.048 |  |  | -0.082 | 0.037 | -0.617 |  |  |  |  |  |  |  |  |  |  |  | 
HSPBAP1 (UniProt Q96EW2) |  |  |  | -0.214 | 0.002 | 0.002 | 0.031 | -0.324 | -0.079 | -0.008 | 0.039 | 0.084 | 0.064 | -0.098 | -0.072 | -0.002 | -0.056 | -0.095 | 0.038 | 0.084
GORASP1 (UniProt Q9BQQ3) | -0.026 | 0.05 | -0.057 | 0.038 | -0.061 | 0.049 | 0.018 | 0.027 |  |  | 0.137 | -0.02 | -0.081 | -0.019 | 0.01 | -0.023 | -0.01 | -0.011 | 0.019 | -0.034
ITM2B (UniProt Q9Y287) | 0.225 | -0.202 | 0.052 | 0.051 | 0.019 |  |  | -0.011 | 0.026 | -0.04 |  |  | -0.039 | 0.02 | 0.005 | 0.023 | 0.131 | -0.106 | -0.044 | -0.088
IRS2 (UniProt Q9Y4H2) |  |  |  | 0.049 | 0.118 |  |  | -0.079 | 0.164 | -0.089 | -0.209 | 0.254 | 0.04 | -0.099 | 0.143 | -0.009 | 0.014 | 0.047 | 0.03 | -0.051
HNRNPM (UniProt M0QZM1) | 0.07 | 0.044 | 0.066 |  | -0.068 | 0.046 | 0.086 | 0.121 | 0.246 | 0.003 |  |  |  |  |  |  |  |  |  | 

— the supplement of paper PMC10849652
